Compounds with a hit are over-represented: about 2.6% of the library has one in this group of screens.
Cruzain inh noDet = inhibitors of Trypanosoma cruzi cruzain without detergent | purified cruzain, Z-FR-AMC fluorescence, no detergent | P25779 | 2.3% of 200,000 active | Potency, µM, without a hit: max response, negative = inhibition, actives largely listed as inhibitors | AID 1476;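 further: plate controls were enzyme without inhibitor for no effect and buffer without enzyme for full effect; nearly all actives have a fitted effect of over 40% in size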
Target sequence (P25779 123-467 limits assumed): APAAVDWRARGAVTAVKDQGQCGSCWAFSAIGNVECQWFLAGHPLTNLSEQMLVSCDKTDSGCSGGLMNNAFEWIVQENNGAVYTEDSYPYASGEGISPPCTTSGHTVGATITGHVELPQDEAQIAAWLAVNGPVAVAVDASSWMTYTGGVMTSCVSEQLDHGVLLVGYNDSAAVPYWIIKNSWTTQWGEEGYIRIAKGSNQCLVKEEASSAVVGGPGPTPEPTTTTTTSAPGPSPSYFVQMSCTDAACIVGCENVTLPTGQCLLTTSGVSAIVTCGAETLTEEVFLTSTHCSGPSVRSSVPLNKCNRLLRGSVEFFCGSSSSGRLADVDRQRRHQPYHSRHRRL
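Purified cruzain at 1.5 nM, pre-incubated 15 min with compound at room temperature in 100 mM sodium acetate pH 5.5, 5 mM DTT, 0.00005% Triton X-100. Reaction started with 2 uM Z-FR-AMC; AMC fluorescence increase over 60 s gives rate.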
Cruzain inh Det = inhibitors of Trypanosoma cruzi cruzain with detergent; 0.43% of 200,000 active; Potency, µM, for inactives: max response, negative = inhibition, usual class: inhibitors; purified cruzain, Z-FR-AMC fluorescence, 0.01% Triton; AID 1478; P25779;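 further: plate controls were neutral wells for no effect and buffer without enzyme for full effect; nearly all actives have a fitted effect of over 40% in size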
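15 min RT preincubation of 1.5 nM cruzain with compound, then 2 uM Z-FR-AMC added; kinetic AMC fluorescence, 60 s delta. Triton X-100 0.01%, pH 5.5.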
Starred values were filed as active, the others as inactive. The call rests on the fitted dose curve; in most records, active means well fitted curve in the direction sought with a large enough effect; inconclusive means small, poorly fitted or top-dose-only effect, or another doubt; inactive means no such curve, though single readings can be large; an effect the other way counts as inactive or inconclusive. Potency means the concentration at half of the fitted maximal effect.

`O=C(O)[C@@H](O)[C@@H](O)C1[O][Sb][O][C@@H]1CO` (stereo partly specified) gave Cruzain inh noDet 4.5% and Cruzain inh Det 3.7%.
Screening CCCCCCCCCCCCC/C=C\[C@@H](O)[C@@H](N)CO returned Cruzain inh noDet 10.7% and Cruzain inh Det 2.1%.
`CCN(CC)S(=O)(=O)c1cccc(C(=O)Nc2cc3oc4ccccc4c3cc2OC)c1` gave Cruzain inh noDet inconclusive and Cruzain inh Det -4.7%.
For CCNc1ncc2nc(C)c(=O)n(CCOC)c2n1 the results were Cruzain inh noDet -23.1% and Cruzain inh Det -14.2%.
For C=CCNc1sc(C(=O)c2ccccc2)c(N)c1-c1nc2ccccc2s1 the results were Cruzain inh noDet 7.94µM* and Cruzain inh Det -1.4%.
C[N+](C)(N)Cc1nc(-c2ccc(Cl)cc2)no1 was read as Cruzain inh noDet -3.6% and Cruzain inh Det 0.0%.
`C/C(=N\NC(=O)c1ccc(C)cc1C)c1ccc2c(c1)Nc1ccccc1S2` gave Cruzain inh noDet inconclusive and Cruzain inh Det -1.5%.
Cc1ccc(NC(=O)c2cc(C(=O)c3cc(Cl)ccc3O)cn(-c3ccc(C)cc3)c2=O)cc1 was read as Cruzain inh noDet 5.01µM* and Cruzain inh Det -2.2%.
For COc1ccc(NC(=O)C(C)n2nnc3sc(-c4ccccc4)cc3c2=O)cc1Cl (stereo unspecified) the results were Cruzain inh noDet 25.1µM* and Cruzain inh Det -12.4%.
`CC1Cc2ccccc2N1C(=O)CSc1ccccc1` (stereo unspecified) gave Cruzain inh noDet -7.2% and Cruzain inh Det -1.2%.
Screening O=C(Nc1ccc2c(c1)oc1ccccc12)c1ccc2c(c1)OCO2 returned Cruzain inh noDet inconclusive and Cruzain inh Det -1.4%.
CC1=CC2C(C)(C)CC(=O)C[C@]2(C)CC1COc1ccc2c(c1)CC(=O)C=C2 (stereo partly specified) was read as Cruzain inh noDet -12.9% and Cruzain inh Det -7.8%.
Cc1ccc(OCc2nnc(SCC(=O)Nc3nccs3)n2-c2ccccc2)cc1C was read as Cruzain inh noDet 5.5% and Cruzain inh Det 3.2%.
`Cc1ccc(C)o1` gave Cruzain inh noDet -2.3% and Cruzain inh Det 0.8%.
CCOC(=O)c1c(NC(=O)c2cnn3c2NC(c2cccc(OC)c2)CC3C(F)(F)F)sc2c1CCCC2 (stereo unspecified) was read as Cruzain inh noDet 3.16µM* and Cruzain inh Det -1.1%.
For Cc1ccc2scc(N3CCN(c4ccccc4)CC3)c(=O)c2c1 the results were Cruzain inh noDet 1.8% and Cruzain inh Det -5.8%.
Screening CCOc1ccc(C2=NNC(c3cccs3)=Nc3ccc(OC)cc32)cc1 returned Cruzain inh noDet inconclusive and Cruzain inh Det -12.1%.
For O=[N+]([O-])c1ccc(OCC(O)CN2CCN(c3ccccc3F)CC2)cc1 (stereo unspecified) the results were Cruzain inh noDet 1.3% and Cruzain inh Det -4.8%.
Screening Cc1cc2c(=O)n(Cc3ccco3)c(SCC(=O)c3ccc(Cl)s3)nc2s1 returned Cruzain inh noDet 25.1µM* and Cruzain inh Det -8.2%.
`Cc1ccc(-c2cc(-c3ccccc3)[nH]c(=S)c2C#N)cc1` gave Cruzain inh noDet 15.8µM* and Cruzain inh Det -9.3%.
`Clc1ccc2[nH]c3c(NCC4CCCO4)ncnc3c2c1` (stereo unspecified) gave Cruzain inh noDet 20µM* and Cruzain inh Det inconclusive.
For CCCCOc1ccc(C(=O)NCCc2csc3nc(-c4ccccc4F)nn23)cc1 the results were Cruzain inh noDet 21.4% and Cruzain inh Det -6.8%.
Screening COc1ccc(OC)c(NC(=O)CSc2nccn2-c2cc(C)cc(C)c2)c1 returned Cruzain inh noDet 7.1% and Cruzain inh Det -7.8%.
Screening COC(=O)c1ccc2c(c1)c(I)c(-c1ccc(OC)cc1)n2C returned Cruzain inh noDet inconclusive and Cruzain inh Det 2.5%.
`Cc1ccc2nc(C3CCN(S(=O)(=O)c4ccc5ccccc5c4)CC3)[nH]c2c1` gave Cruzain inh noDet inconclusive and Cruzain inh Det 0.2%.
COc1cc(C(=O)Nc2ccccc2OCc2cc(=O)n3cc(C)sc3n2)cc(OC)c1OC was read as Cruzain inh noDet -11.2% and Cruzain inh Det 0.8%.
For Cc1cc(C(=O)Cn2nc(C(=O)O)c3ccccc3c2=O)c(C)n1-c1ccc(F)cc1 the results were Cruzain inh noDet 25.1µM* and Cruzain inh Det -8.6%.
Screening COc1ccc(/C=C/C=N/NC(=O)COc2ccc(OC)cc2)cc1 returned Cruzain inh noDet 0.1% and Cruzain inh Det -4.9%.
`COC[C@H]1OC=C[C@@H](OC)[C@@H]1OC` gave Cruzain inh noDet 6.6% and Cruzain inh Det -2.2%.
CC(C)CC(C(=O)Nn1cnnc1)N1C(=O)c2ccccc2C1=O (stereo unspecified) was read as Cruzain inh noDet -1.9% and Cruzain inh Det -0.4%.
For Cc1cc(NC(=O)CSc2ncnc3sc4c(c23)CCC(C)C4)no1 (stereo unspecified) the results were Cruzain inh noDet 5.01µM* and Cruzain inh Det 4.9%.
Screening CCc1c(O)nc(SCC(=O)Nc2ccc3c(c2)CCC3)[nH]c1=O returned Cruzain inh noDet -11.7% and Cruzain inh Det 1.0%.
COc1ccc2c(c1OC)C(Cc1ccccc1)N1CCc3cc4c(cc3C1C2)OCO4 (stereo unspecified) was read as Cruzain inh noDet 17.4% and Cruzain inh Det -3.5%.
Screening Cc1cccc(Cn2c(CNS(=O)(=O)c3ccc4c(c3)CCCC4)nc3cccnc32)c1 returned Cruzain inh noDet 0.0% and Cruzain inh Det -2.9%.
Screening COc1cccc(CNC(=O)c2cc(S(=O)(=O)N3CCCCC3)c[nH]2)c1 returned Cruzain inh noDet 4.4% and Cruzain inh Det -2.8%.
C=C(C)Cn1c(SCC#N)nc2ccccc2c1=O was read as Cruzain inh noDet -10.8% and Cruzain inh Det 1.5%.
For CCCCN(CCCC)CCNC(=O)Cn1nc(CC)n2c(cc3sc(C)cc32)c1=O the results were Cruzain inh noDet -3.5% and Cruzain inh Det -1.7%.
For CN(C)c1cc(-c2cccc(NS(C)(=O)=O)c2)ncn1 the results were Cruzain inh noDet 15.8µM* and Cruzain inh Det 12.6µM*.
Cn1c(=O)c2c(nc(NCC3CCCO3)n2Cc2cccc(Br)c2)n(C)c1=O (stereo unspecified) was read as Cruzain inh noDet -4.6% and Cruzain inh Det 4.3%.
Screening CCOC(=O)c1c(C)[nH]c(C(=O)COC(=O)CNC(=O)c2ccccc2Cl)c1C returned Cruzain inh noDet 12.6µM* and Cruzain inh Det 11.2µM*.
`N#CCc1c(C#N)c(N)nc(N2CCN(Cc3ccc4c(c3)OCO4)CC2)c1C#N` gave Cruzain inh noDet -27.1% and Cruzain inh Det -5.4%.
For CCOC(=O)c1c(C)c(-c2ccccc2)n(CC(=O)Nc2cc(C)ccc2OC)c1C the results were Cruzain inh noDet 3.4% and Cruzain inh Det 1.4%.
Cc1nc(SCC(=O)N2CCc3ccccc32)n[nH]1 was read as Cruzain inh noDet -7.9% and Cruzain inh Det 3.0%.
CC(C)Oc1ccc(/C=N/NC(=O)C(CSCc2ccccc2)NC(=O)c2ccc([N+](=O)[O-])cc2)cc1 (stereo unspecified) was read as Cruzain inh noDet 20µM* and Cruzain inh Det -2.9%.
Cc1cc(NC(=O)c2ccc(F)cc2)ccc1-c1cc2ccccc2oc1=O was read as Cruzain inh noDet 5.3% and Cruzain inh Det -2.2%.
Screening COc1ccc(NC(=O)C2=CC(c3ccc4c(c3)OCO4)=NS(=O)(=O)N2C)cc1 returned Cruzain inh noDet inconclusive and Cruzain inh Det -3.6%.
